Experimental data: PubChem BioAssay AID620 (Sanford-Burnham Center for Chemical Genomics, 2007)
The whole screen tested about 87,000 compounds, of which about 360 (0.41%) were called active. This is one part of a sample in which actives are shown more often than they occur. Values without a mark were called inactive. Rule as the data show it: active = cytotoxicity above about 50%; inactive = the rest.

Assay: HT1080 cell viability loss – fluorescence readout (AID 620);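 also: cells exposed to compound overnight then 4 h with Alamar Blue; 0% = vehicle DMSO and 100% = killing control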
Conditions: at 10 µM, hits give high values

Structure (SMILES) | cytotoxicity
Cc1c(C(=O)OCCOC(C)C)[nH]c2c1C(=O)CC(c1ccco1)C2 (centres undefined) | 66.2% (active)
COc1cccc(NC(=O)c2ccccc2-c2nc(-c3ccc(Cl)cc3)no2)c1 | 16.9%
COC(=O)C1=C(C)Nc2nnnn2C1c1cccnc1 (centres undefined) | 10%
COc1ccc(Nc2nc(C)cc(C)c2C(N)=O)cc1 | 3.9%
CC(C)Oc1ccccc1C1CC(=O)Nc2cc3c(cc21)OCCO3 (centres undefined) | 70.5% (active)
CC1=CC(C)(C)N(C(=O)c2ccccc2)c2ccc(C)cc21 | -8.8%
COc1ccc(N2CC(O)=C(c3nc4ccccc4s3)C2=N)c(OC)c1 | -0.1%
Cc1cc(C)n(-c2nnc(C)n2/N=C/c2cc(Br)ccc2OCc2ccccc2)n1 | 5.9%
Oc1ccc(CN2CCc3ccccc3C2)c2cccnc12 | 33.5%
O=C(COC(=O)c1cnccn1)NCCc1ccccc1 | -15.3%
CCOC(=O)c1[nH]c(C)c(C(=O)c2cc(F)ccc2F)c1C | 57.2% (active)
CN(C(=O)c1cc2n(n1)C(C(F)(F)F)CC(c1ccco1)N2)c1ccccc1 (centres undefined) | 56.4% (active)
CCNC(=O)CSc1nnc(-c2ccc(OC)cc2)n1CC(C)C | -18.3%
CCCOCCOC(=O)c1[nH]c2c(c1C)C(=O)CC(c1cc(OC)ccc1OC)C2 (centres undefined) | 1.3%
CCOC(=O)Nc1sc(C(=O)N(CC)CC)c(C)c1C(=O)OCC | -6%
CC(=O)c1ccc(NC(=O)C(Cc2ccccc2)NC(=O)c2ccco2)cc1 (centres undefined) | 16.9%
Cc1ccc(C(=O)c2nocc2C(=O)c2cccs2)cc1 | -9.5%
COc1ccccc1-c1cc(C(=O)Nc2cccnc2)no1 | 58.1% (active)
CC(=O)Nc1ccc(NC(=O)Cn2c(CC(=O)N3CCCC3)nc3ccccc32)cc1 | -27.7%
CCCSc1nnc(Sc2nnnn2-c2ccccc2)s1 | 60% (active)
CC(=C/c1ccccc1)/C=N/NC(=O)c1cnccn1 | -7.1%
Cc1nc2nc(SCC(=O)NCc3ccco3)nn2c(C)c1Cc1c(F)cccc1Cl | -13.6%
O=S(=O)(Nc1ccccn1)c1ccc(Cl)cc1 | -6.1%
Nc1nc(SCc2ccc(Cl)cc2)[nH]c(=O)c1-c1ccccc1 | 1.6%
CC(CN1CCOCC1)C(=O)c1ccccc1 (centres undefined) | -9.8%
CC(=O)Cc1nsc(NC(=O)C2Cc3ccccc3C(=O)O2)n1 (centres undefined) | -9.2%

Structure (SMILES) | cytotoxicity
CCCC(=O)Nc1ccc(NC(=O)CCc2ccccc2)cn1 | 8.6%
N#Cc1c(-c2ccc(Cl)cc2)ccn2nc(C3CCCCC3)nc12 | -4%
CCN1CC=C2C(C#N)=C(N)C(C#N)(C#N)[C@H](c3ccoc3)[C@H]2C1 | -2.2%
C[C@@H](C(=O)NCCc1c[nH]c2ccccc12)[C@@H]1C[C@@]1(C)[C@@H](NC(=O)OCc1ccccc1)c1ccccc1 | 0.9%
O=C(COc1ncnc2ccccc12)NC1CCS(=O)(=O)C1 (centres undefined) | 0.3%
CCOC(=O)c1[nH]c(C)c(C(=O)OCC(=O)N2CCc3ccccc32)c1C | 6.7%
COC(=O)[C@H](CCSC)NC(=O)Nc1ccc(OC)c(Cl)c1 | -10.8%
Cc1ccc(-c2noc(-c3ccccc3C(=O)N3CCOCC3)n2)cc1 | -2.2%
Cc1cc(C)cc(OC(=O)N2CCOCC2)c1 | 3.6%
Nc1ccc(-c2nc3ccccc3[nH]2)cc1 | -3.5%
Brc1ccc(-c2nnc3n2-c2ccccc2CC3)cc1 | 2%
CCC(=O)NCC(c1cccs1)N1CCOCC1 (centres undefined) | -3.1%
O=C(NCC(c1cccs1)N1CCOCC1)c1ccc(Cl)s1 (centres undefined) | 62.9% (active)
COc1ccc(C2CC(=O)N3C(=C2C#N)SCC3(O)c2ccccc2)cc1 (centres undefined) | 5.5%
COc1ccc(-c2nc3ccccc3s2)cc1O | -4%
CC(/C=N/NC(=O)c1ccc(Br)cc1)=C\c1ccccc1 | -15.4%
O=[N+]([O-])/C(C(Cl)=C(Cl)Cl)=C(\Nc1ccc(F)cc1)n1cncn1 | 10.6%
N#CC1=C(N)Oc2cc3ccccc3cc2C1c1cccs1 (centres undefined) | -2.7%
C=CCn1c(NC)cc(=O)n(C)c1=O | 9.8%
COc1ccccc1NC(=O)N(Cc1ccco1)Cc1cc2ccc(C)c(C)c2[nH]c1=O | 58.4% (active)
CCOC(=O)CSCC(=O)Nc1ccc(S(=O)(=O)N2CCCCC2)cc1 | 6.7%
COc1ccccc1N1CCN(C(=O)c2ccc(Cl)c(S(=O)(=O)NCc3ccco3)c2)CC1 | 56.3% (active)
CC(=O)Nc1ccc(S(=O)(=O)N2CCCc3ccccc32)cc1 | 23.1%
Clc1ccc(C2=Nn3c(nnc3-c3n[nH]c4c3CCC4)SC2)cc1 | 6.1%
CCOC(=O)c1ccccc1Nc1cn(C(C)=O)c2ccccc12 | 53.7% (active)
CCOC(=O)c1[nH]c(C)c(C(=O)Nc2ccccc2F)c1C | 44.7%

Structure (SMILES) | cytotoxicity
CC(C)(C)NC(=O)Cn1nnnc1-c1nonc1N | 0.2%
CSc1cc(-c2ccccc2)n(Cc2ccc(Cl)cc2Cl)c(=O)c1C#N | -9.5%
CCOC(=O)c1ccccc1NS(=O)(=O)c1ccc(C)cc1 | 6.9%
COc1ccccc1-c1cc(C(F)(F)F)nc(S(=O)(=O)CCCC(=O)N2CCCCC2C)n1 (centres undefined) | 18.6%
COc1ccc(C(=O)Nc2nc3ccccc3[nH]2)cc1OC | 0.5%
COc1ccc(C2=NOC(C(=O)NCc3cccs3)C2)cc1OC (centres undefined) | 59.8% (active)
COc1ccc(N2CCN(Cc3nc4c(c(=O)n(C)c(=O)n4C)n3CCc3ccccc3)CC2)cc1 | 0.1%
COc1ccc(NC(=O)c2cc(CN3C(=O)c4ccccc4C3=O)ccc2OC)cn1 | -0.1%
CN1CCN(C(=O)c2ccc(C3SCC(=O)N3Cc3ccco3)cc2)CC1 (centres undefined) | -8.2%
Cc1csc(NC(=O)c2cc3c(s2)CCC3)n1 | 20.8%
Cc1ccc2c(c1)c1c3n2CCCNC3CCC1 (centres undefined) | -1.3%
CCOC(=O)c1c(C)[nH]c(C(=O)OCC(=O)Nc2cc(C)ccc2OC)c1C | -1.2%
O=C(C1CC1)N1CCN=C1SCc1ccccc1Cl | -3.4%
CCC(=O)N1CCN(c2ccc(NC(=O)c3cc4ccccc4o3)cc2Cl)CC1 | 96.3% (active)
Cc1cccc(NC(=O)c2ccc(S(=O)(=O)N(C)C)cc2)n1 | 36.5%
CC(C)Oc1ccccc1C1CC(=O)Nc2cc3c(cc21)OCO3 (centres undefined) | 67.4% (active)
CC(=O)c1ccc(NC(=O)c2ccn[nH]2)cc1 | -0.3%
Cn1cnc([N+](=O)[O-])c1NC(C)(C)C | 8.7%
CC(=O)O[C@@]12CO[C@@H]1C[C@H](O)[C@@]1(C)C(=O)[C@H](O)C3=C(C)[C@@H](OC(=O)[C@H](O)[C@@H](NC(=O)OC(C)(C)C)c4ccccc4)C[C@](O)([C@@H](OC(=O)c4ccccc4)[C@H]21)C3(C)C | 53.7% (active)
Cc1cc(C)c2c(c1)cc(C)c1nnc(SCC(=O)Nc3cc(C)on3)n12 | 20.3%
COc1ccccc1NS(=O)(=O)c1cc(Cl)ccc1OC | 16.4%
COc1ccc(OC)c(Nc2nc(N)nc(-c3cc4ccccc4o3)n2)c1 | 4.8%
Cc1sc2ncnc(NCC3CCCO3)c2c1C (centres undefined) | -6.6%
C/C=C/COC(=O)c1[nH]c2c(c1C)C(=O)CC(c1ccc(N(C)C)cc1)C2 (centres undefined) | -0.3%
CCOC(=O)CNC(=O)C(Cc1ccccc1)NS(=O)(=O)c1ccc2c(c1)CCC(=O)N2 (centres undefined) | 0.8%
c1ccc2[nH]c(CSc3nc4ccccc4s3)nc2c1 | -3.3%

Structure (SMILES) | cytotoxicity
CCOc1ccc(C(=O)N2CCCC2)cc1OC | 4.1%
CC1(C)CC(=O)C2=C(C1)OC1=C(C(=O)CC(C)(C)C1)C2c1ccc(O)cc1O | 63.3% (active)
Nc1nc(NCc2ccccc2)nc(-c2ccccc2)n1 | 12.3%
CCCOc1ccc(Br)cc1/C=N/O | -13%
O=C1c2ccccc2C(=O)c2c1oc(C(F)(F)F)c2C(=O)c1ccccc1 | -1.6%
CCCn1c(NCc2ccc(C)o2)nc2ccccc21 | 0.5%
COc1ccc(C(=O)c2ccc(OC)c(OC)c2)cc1OC | 14.8%
COc1ccc(C(=O)N2CCc3cc(OC)c(OC)cc3C2)cc1OC | -5.5%
COCc1cc(C)nc(SCC(=O)Nc2cccc(C)c2C)c1C#N | -2%
O=C1OC(Nc2nccs2)c2ccccc21 (centres undefined) | 19.8%
COc1ccc(NC(=O)CCN2CCN(S(=O)(=O)c3ccc(Cl)cc3)CC2)cc1 | -5.2%
COc1ccc(-c2cc(C(F)(F)F)nc(S(C)(=O)=O)n2)cc1OC | 10.4%
COCCNc1nnc(SCC(=O)c2ccc3c(c2)OCO3)s1 | 1.3%
COCCNC(=O)C1(C)C=CCN1C(C)=O (centres undefined) | -17.3%
CCOC(=O)c1ccccc1NS(=O)(=O)c1ccc(OCC)cc1 | 55.2% (active)
CC(=O)Oc1ccc2cc(-c3nc4ccccc4n3C)c(=O)oc2c1 | -4.4%
OC1CCN(c2c3c(nc4cc(-c5ccc(F)cc5)nn24)CCC3)CC1 | -17.8%
Cc1ccc(NC(=O)CN2CC(C)SC2=NC2CCCCC2)cc1 (centres undefined) | 87% (active)
Cc1ccccc1NCC(=O)N/N=C/C(Br)=C/c1ccccc1 | -17.1%
CCNC(=O)c1ccccc1-c1nc(-c2ccccc2Cl)no1 | -5.2%
CC(=O)c1cccc(OCC(=O)c2cc(C)n(-c3cc(C)on3)c2C)c1 | 63.5% (active)
Cc1ccccc1C(NC(N)=O)c1ccccc1 (centres undefined) | 0.3%
COC(=O)CSc1nc(-c2ccc(F)cc2)cc(C(F)(F)F)n1 | -10%
O=c1cc(-c2ccccc2)c2ccccc2[nH]1 | -2.5%
CN(C)CCCNC(CC(=O)Nc1ccc(Cl)cc1)C(=O)O (centres undefined) | -0.1%
CCOc1ccccc1C1CC(=O)Nc2cc3c(cc21)OCO3 (centres undefined) | 67.2% (active)
